Compound activity deposited in PubChem BioAssay by National Center for Advancing Translational Sciences (NCATS).
KAT2A inh – GCN5L2 (KAT2A) acetyltransferase inhibition | Q92830 | GCN5L2 HAT assay, ThioGlo1 CoA-SH fluorescence | Potency, µM (doses to about 58.9 µM), for the others: at the highest dose activity change, negative = inhibition, most hits filed as inhibitors | 390,000 compounds, 0.21% hits | AID 504327; also: potency is read from the fitted curve at half-maximal effect
Target sequence (Q92830 whole entry, looked up): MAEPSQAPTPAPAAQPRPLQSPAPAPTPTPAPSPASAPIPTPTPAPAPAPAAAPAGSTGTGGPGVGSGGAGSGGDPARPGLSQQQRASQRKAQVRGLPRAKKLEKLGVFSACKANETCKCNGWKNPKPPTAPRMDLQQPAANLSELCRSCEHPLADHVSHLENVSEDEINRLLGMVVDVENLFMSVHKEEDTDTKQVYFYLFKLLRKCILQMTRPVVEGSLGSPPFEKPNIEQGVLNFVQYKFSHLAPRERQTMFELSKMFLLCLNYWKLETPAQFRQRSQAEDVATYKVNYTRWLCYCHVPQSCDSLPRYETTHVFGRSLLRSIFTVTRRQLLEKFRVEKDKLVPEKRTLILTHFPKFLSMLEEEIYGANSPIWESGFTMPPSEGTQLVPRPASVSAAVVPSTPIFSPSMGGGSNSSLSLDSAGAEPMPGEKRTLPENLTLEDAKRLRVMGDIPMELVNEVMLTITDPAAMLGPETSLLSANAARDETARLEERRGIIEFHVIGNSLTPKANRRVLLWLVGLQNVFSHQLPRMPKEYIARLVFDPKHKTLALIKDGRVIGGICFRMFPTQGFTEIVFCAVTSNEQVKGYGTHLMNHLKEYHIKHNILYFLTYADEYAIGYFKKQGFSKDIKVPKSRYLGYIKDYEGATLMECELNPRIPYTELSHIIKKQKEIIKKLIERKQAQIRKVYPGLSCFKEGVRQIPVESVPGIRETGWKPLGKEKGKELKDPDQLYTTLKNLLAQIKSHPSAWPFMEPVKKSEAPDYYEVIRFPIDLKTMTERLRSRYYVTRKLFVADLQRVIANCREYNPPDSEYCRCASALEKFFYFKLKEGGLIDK
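GCN5L2 (20nM final) in 50mM HEPES, 0.1mM EDTA pH 7.5, 0.01% Tween-20 was preincubated 15 min at room temperature with compound, then given ThioGlo1 (50uM), H3(1-25) peptide (75uM) and acetyl-CoA (70uM); CoA-thiol fluorescence (Ex340/Em540) was read at 0 and 20 min.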
GLS inh – glutaminase GLS (human) inhibition; O94925; GLS enzymatic activity, qHTS titration; Potency, µM (titrated, usually from 45.5 µM), without a hit: at the highest dose activity change, negative = inhibition, hits mostly inhibitors; 410,000 compounds, 0.21% hits; also: potency is read from the fitted curve at half-maximal effect
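Enzyme dispensed in phosphate buffer (45 mM, pH 8.2, 0.02% Tween-20), compounds pinned in, then 1 mM L-glutamine solution and the glutamate oxidase–HRP–Amplex Red mix added; fluorescence read immediately and again after 30 min at room temperature.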
PI4K2A inh – blocks human PI4K2A kinase activity; activity change, negative = inhibition, % at 76.9 µM; purified PI4K2A, ADP-Glo luminescence, 1 h; active compounds read low; 420,000 compounds, 0.13% hits; in the data active = activity change below about -50%; inconclusive = mostly about -30% to -49%;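 also: -100% = wells without enzyme as full effect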
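PI4K2A activity was measured by ADP-Glo luminescence: enzyme (4 ug/mL stock) and phosphatidylinositol (1.2 mM stock) in Tris pH 7.5/MgCl2/EGTA/Triton X-100 buffer were reacted with ATP (300 microM stock) for one hour at ambient temperature.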
PLK1 PBD inh – PLK1 (human) polo-box domain binding inhibition | AID 720504 | 360,000 compounds, 2.8% hits | Plk1 PBD binding of FITC phosphopeptide, fluorescence polarization | P53350 | Potency, µM, for inactives: max response, negative = inhibition, usual class: inhibitors; also: potency is read from the fitted curve at half-maximal effect; series mostly up to about 57 µM; nearly all actives have a fitted effect of over 65% in size
VDR inhibitor – inhibitors of human vitamin D receptor. VDR-SRC2-3 peptide fluorescence polarization, 2 h. 400,000 compounds, 0.93% hits. Potency, µM, for the others: max response, negative = inhibition, hits mostly inhibitors. P11473. AID 504847; also: potency is read from the fitted curve at half-maximal effect
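FP read-out; VDR + SRC2-3 coactivator peptide; 23 nl compound by pintool; 2 h RT incubation; reagents held at 4 deg C, protected from light.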
* marks the source's active call; other numbers are inactive results. Compounds with a hit are over-represented: about 3.1% of the library has one in this group of screens. Unless noted, calls follow the shape of the dose curve; as a rule, active = well fitted curve in the direction sought with a large enough effect; inconclusive = small, poorly fitted or top-dose-only effect, or another doubt; inactive = no such curve, though single readings can be large; an effect the other way counts as inactive or inconclusive. Unless noted, % is scaled to controls: 0 for no effect and ±100 for the full control effect.

For COc1cc(-c2ccc(N=Nc3ccc4c(S(=O)(=O)O)cc(S(=O)(=O)O)c(N)c4c3O)c(OC)c2)ccc1N=Nc1ccc2c(S(=O)(=O)O)cc(S(=O)(=O)O)c(N)c2c1O the results were KAT2A inh 4µM* and VDR inhibitor inconclusive.
`CCN(CC)C1=CC(=O)OC12CCCCC2` gave KAT2A inh 20µM*, GLS inh 0%, PI4K2A inh 0, PLK1 PBD inh 11µM* and VDR inhibitor 1%.
Screening O=C1Nc2ccc(S(=O)(=O)N(CCO)CCO)c3cccc1c23 returned KAT2A inh -4%, GLS inh -1%, PI4K2A inh -4, PLK1 PBD inh 21µM* and VDR inhibitor -30%.
`C=CCOc1nc2c(c(=O)n(C)c(=O)n2C)n1Cc1ccccc1` gave KAT2A inh 0%, GLS inh 0%, PI4K2A inh 0, PLK1 PBD inh -17% and VDR inhibitor 18%.
Screening O=C(O)c1ccc(NC2=C(Cl)C(=O)c3ccccc3C2=O)cc1 returned KAT2A inh -17%, GLS inh 9%, PI4K2A inh -24, PLK1 PBD inh 5.3µM* and VDR inhibitor inconclusive.
For CCn1nnc(NC(=S)NC(=O)c2ccc(-c3cccc(Cl)c3)o2)n1 the results were KAT2A inh -6%, GLS inh -15%, PI4K2A inh 1, PLK1 PBD inh 21µM* and VDR inhibitor -21%.
`CCC(C(=O)OCC(=O)NC(=O)NC(C)(C)C)c1ccccc1` (stereo unspecified) gave KAT2A inh -4%, GLS inh 56%, PI4K2A inh -1, PLK1 PBD inh 27µM* and VDR inhibitor -21%.
For CCN(CC)CCOC(=O)c1ccc(NC(=O)Cn2ncc3c2-c2cc(C)ccc2OC3)cc1 the results were KAT2A inh 1%, GLS inh 7%, PI4K2A inh 1 and VDR inhibitor 4%.
`O=C(NC1CC1)c1sc2ccccc2c1Cl` gave KAT2A inh 1%, GLS inh -8%, PI4K2A inh -2, PLK1 PBD inh -10% and VDR inhibitor -17%.
Cc1ccc(Nc2nc(NCCO)nc3c2cnn3C)cc1Cl was read as KAT2A inh -4%, GLS inh 54%, PI4K2A inh -1, PLK1 PBD inh 19µM* and VDR inhibitor inconclusive.
Screening Fc1cnc(Cl)nc1NC1CCCCC1 returned KAT2A inh -1%, GLS inh 12%, PI4K2A inh 5, PLK1 PBD inh 21µM* and VDR inhibitor inconclusive.
Screening O=C(O)CC(C(=O)O)N1C(=O)/C(=C/c2ccc(-c3nc4ccccc4s3)o2)SC1=S (stereo unspecified) returned KAT2A inh inconclusive, GLS inh 11µM*, PI4K2A inh inconclusive, PLK1 PBD inh -8% and VDR inhibitor 50µM*.
For COc1cccc(CN2CCc3nc(Nc4ccc5c(c4)OCCO5)ncc3C2)c1OC the results were KAT2A inh -9%, GLS inh 12%, PI4K2A inh -4 and VDR inhibitor 9%.
Screening O=C(c1ccc(C#Cc2ccccc2)cc1)N1CCC(O)CC1 returned PI4K2A inh -1.
Cc1nc(C2CCCCC2)c(-c2ccc(S(N)(=O)=O)c(F)c2)o1 was read as PI4K2A inh -4.
`CC(C)C[C@H](NC(=O)[C@@H]1CCC(=O)N1)C(=O)N[C@@H](Cc1ccc(O)cc1)C(=O)N[C@@H](CCC(=O)O)C(=O)N[C@@H](CC(N)=O)C(=O)N[C@@H](CCCCN)C(=O)N1CCC[C@H]1C(=O)N[C@@H](CCCN=C(N)N)C(=O)N[C@@H](CCCN=C(N)N)C(=O)N1CCC[C@H]1C(=O)N[C@@H](Cc1ccc(O)cc1)C(=O)O` gave KAT2A inh -11% and VDR inhibitor 1%.
COc1cccc(N2CC(NC(=O)C3CC3)CC2=O)c1 (stereo unspecified) was read as KAT2A inh 1%, GLS inh 2%, PI4K2A inh 0 and VDR inhibitor 8%.
For CC1(C)CC(=O)C(=Cc2cn(-c3ccccc3)nc2-c2ccc(Cl)cc2)C(=O)C1 the results were KAT2A inh -4%, GLS inh inconclusive, PI4K2A inh -15, PLK1 PBD inh 1.2µM* and VDR inhibitor inconclusive.
COc1cccc(NC(=S)NCCN2CCOCC2)c1 was read as KAT2A inh -1%, GLS inh 17%, PI4K2A inh -3, PLK1 PBD inh -19% and VDR inhibitor -15%.
Screening COc1cccc(N2CCN(C(=O)CCCn3c(=O)[nH]c4ccc(Br)cc4c3=O)CC2)c1 returned KAT2A inh -12%, GLS inh 21%, PI4K2A inh 2 and VDR inhibitor 2%.
`COC(=O)c1ccc(N2NC(=O)/C(=C/c3ccc(-c4ccc(Cl)c(C(=O)O)c4)o3)C2=O)cc1` gave KAT2A inh -8%, GLS inh inconclusive, PI4K2A inh -14, PLK1 PBD inh 17µM* and VDR inhibitor 79µM*.
CCOC(=O)N1CCN(c2ccc([N+](=O)[O-])cc2)CC1 was read as KAT2A inh 0%, GLS inh 9%, PI4K2A inh 2, PLK1 PBD inh -3% and VDR inhibitor -18%.
O=C1CC(c2ccccc2)CC(=O)C1Sc1ccc(Cl)cc1 (stereo unspecified) was read as KAT2A inh 0%, GLS inh 5%, PI4K2A inh -2, PLK1 PBD inh 21µM* and VDR inhibitor inconclusive.
`CCOc1ccc(-n2c(SCC(=O)Nc3ccc(S(=O)(=O)Nc4nccs4)cc3)nnc2-c2ccncc2)cc1` gave PI4K2A inh -2.
CCc1ccc(Oc2nnnn2-c2ccc(C(N)=O)cc2)cc1 was read as KAT2A inh 3%, GLS inh -2%, PI4K2A inh -8, PLK1 PBD inh 0% and VDR inhibitor 5%.
For Cc1nn(-c2ccccc2)c2[nH]c(=O)c(CNc3ccc(N4CCOCC4)cc3)cc12 the results were KAT2A inh -8%, GLS inh inconclusive, PI4K2A inh -20, PLK1 PBD inh 3µM* and VDR inhibitor -12%.
`CCOc1nc(N2CCOCC2)nc(C)c1[N+](=O)[O-]` gave KAT2A inh 2%, GLS inh -3%, PI4K2A inh -5, PLK1 PBD inh 30µM* and VDR inhibitor -9%.
C#CCOc1c(/C=C\c2nc(O)c([N+](=O)[O-])c(=O)[nH]2)cc(Br)cc1OC was read as KAT2A inh -2%, GLS inh 16%, PI4K2A inh -17, PLK1 PBD inh -11% and VDR inhibitor 22µM*.
Screening COC(=O)c1sc(S(=O)(=O)Nc2c(C)nn(C)c2C)c(C(=O)OC)c1C returned KAT2A inh -2%, GLS inh -9%, PI4K2A inh -3, PLK1 PBD inh 0% and VDR inhibitor 11%.
Screening Cc1cc(C)cc(N(CC(=O)NC2CCC(C)CC2)S(=O)(=O)c2cccs2)c1 (stereo unspecified) returned PI4K2A inh 3.
`COC(=O)[C@]12C[C@H](CC(=O)NCc3cccc4ccccc34)C(=O)N(Cc3ccco3)C1=C[C@H](C(C)(C)C)O[C@@H]2C` gave PI4K2A inh -4.
`Cc1onc(-c2ccccc2)c1C(=O)Cl` gave PI4K2A inh -4.
